# Pf growth 48h: Primary qHTS for delayed death inhibitors of the malarial parasite plastid, 48 hour incubation | P. falciparum luciferase growth in erythrocytes, 48 h | Potency, µM (doses to about 28.7 µM), inactives show top-dose activity change, negative = inhibition, usual class: inhibitors | 5.9% of 310,000 active; further: on the % scale 0 is the no-effect control and ±100 the full control effect
#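 Luminescence readout; reporter = integrated firefly luciferase in P. falciparum. RBC culture at 2% hematocrit, 0.1% parasitemia final, 37 C/5% CO2; decreased signal taken as growth inhibition.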
# Pf growth 96h: Primary qHTS for delayed death inhibitors of the malarial parasite plastid, 96 hour incubation; P. falciparum luciferase reporter growth, 96 h; AID 504834, 2011; 6.9% of 320,000 active; Potency, µM (titrated, usually from 28.7 µM), without a hit: at the top dose activity change, negative = inhibition, most hits filed as inhibitors; further: on the % scale 0 is the no-effect control and ±100 the full control effect
#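 P. falciparum expressing integrated firefly luciferase, in erythrocytes at 2% hematocrit, 0.05% parasitemia, incubated with compounds 96 h at 37 C, 5% CO2. Growth inhibition read as loss of luminescence; two-generation exposure targets delayed-death apicoplast inhibitors.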
# Sm TGR inh: qHTS Assay for the Inhibitors of Schistosoma Mansoni Peroxiredoxins; Schistosoma mansoni thioredoxin glutathione reductase (TGR), Q962Y6; purified TGR, DTNB reduction, TNB absorbance 405 nm; Potency, µM (titrated, usually from 114 µM), without a hit: top-dose activity change, negative = inhibition, usual class: inhibitors; 3% of 360,000 active; AID 485364, 2010; further: on the % scale 0 is the no-effect control and ±100 the full control effect; nearly all actives have a fitted effect of over 60% in size
#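 First, TGR (20 nM dispensed) and NADPH were mixed with compound. Second, a 15 min room-temperature incubation followed. Third, further NADPH and then DTNB were added to start the reaction. Finally, TNB absorbance was monitored kinetically.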
# SARS PLpro yeast: qHTS of Yeast-based Assay for SARS-CoV PLP. S. cerevisiae expressing SARS-CoV PLpro, growth rescue. Potency, µM (doses to about 32.9 µM), inactives show at the top dose activity, positive = growth rescue, actives largely listed as activators. 0.19% of 330,000 active; calls by dose curve; further: 0% is about no effect; nearly all actives have a fitted effect of over 55% in size
# An asterisk follows results filed as active; ? = inconclusive; · = no result given; [ ] = another dose, or the depositor's remark. In the library only some 12% were active in any assay of this set; here they are far more common. Unless noted, the call rests on the fitted dose curve; in most records, active means well fitted curve in the direction sought with a large enough effect; inconclusive means small, poorly fitted or top-dose-only effect, or another doubt; inactive means no such curve, though single readings can be large; an effect the other way counts as inactive or inconclusive. Potency means the concentration at half of the fitted maximal effect.
SMILES,Pf growth 48h,Pf growth 96h,Sm TGR inh,SARS PLpro yeast
Cc1ccccc1NC(=O)CCl,?,?,22µM*,2%
CCOc1ccc(CCNC(=O)c2cccc(S(=O)(=O)N3CCOCC3)c2)cc1OCC,?,?,-2%,-1%
Cc1c(-c2ccc(Cl)cc2)[n+](=O)c(-c2ccccc2)cn1[O-],36%,43%,50µM*,1%
O=C1c2ccccc2C(Nc2ccc(F)c(Cl)c2)N1c1ccccn1 (configuration not stated),·,4.7µM*,-22%,-1%
CC(C)(C)c1ccc(C(=O)OCC(=O)N2CCC(c3ccccc3)=N2)cc1,-24%,?,-7%,5%
Fc1cccc(CN(C2=NCCN2)c2c(Cl)cccc2Cl)c1,12µM*,3%,-2%,·
COc1cc(OC)cc(C(=O)Nc2cc(NC(=O)c3ccco3)ccc2OC)c1,?,3%,-13%,0%
CCOc1ccc(-c2[nH]ncc2-c2ccccc2)c(O)c1,?,7.4µM*,-3%,-8%
CN(C)c1nc(N/N=C/c2c[nH]c3ccccc23)nc(N2CCOCC2)n1,?,-27%,-28%,0%
Cc1ccc(NC(=O)C2CCN(c3cc(C)nc4c(-c5ccc(Cl)cc5)c(C)nn34)CC2)c(C)c1,·,·,2%,·
Nc1nc(N2CCN(C(=O)c3ccco3)CC2)nc2ccc(Br)cc12,35%,34%,45µM*,0%
CCCCN(C(=O)c1ccc(-c2ccc(Cl)cc2)o1)c1c(N)n(CCCC)c(=O)[nH]c1=O,?,?,-5%,-2%
N#C/C(=C\c1cccnc1)c1ccc([N+](=O)[O-])cc1,2%,2.6µM*,-14%,-13%
CC(C)C(c1nnnn1Cc1ccccc1)N(Cc1ccco1)Cc1cccs1 (configuration not stated),?,20%,?,-25%
O=C(Nc1ccc2nc(SCC(=O)N3CCOCC3)sc2c1)c1cccc(Cl)c1,·,·,5%,·
CCc1nnc(NC(=O)c2ccc(Br)o2)s1,21%,5.9µM*,-2%,3%
CC(C)(C)n1nnnc1C(c1ccc(C(F)(F)F)cc1)N(Cc1ccccc1)Cc1ccco1 (configuration not stated),?,9%,-1%,-2%
COc1ccccc1NC(=O)Nc1nc(CC(=O)NCc2ccccn2)cs1,-2%,12%,-1%,1%
Cc1cccc(-c2ocnc2C(=O)Nc2ccccc2NC(=O)c2ccccn2)c1,?,?,5%,-12%
COc1cc2c(cc1OC)[C@@H](Cc1ccc(OCCC#N)cc1)N(C)CC2,-7%,?,50µM*,0%
COc1ccc(CN(Cc2cccn2C)S(=O)(=O)c2cccc(C(F)(F)F)c2)cc1,12µM*,?,-25%,-4%
COc1ccc(CCn2c(C)nc3c(c(=O)c4ccccc4n3C)c2=O)cc1,?,4.7µM*,-22%,2%
N#Cc1ccc(OC(=O)c2cnccn2)cc1,3%,3%,22µM*,3%
Cc1ccc2nc(NCCNC(=O)c3ccccc3)c(C#N)cc2c1,10%,?,-7%,15%
CCN1CCS/C1=C/C=C/C1=[N+](CC)CCS1,0.74µM*,0.66µM*,6%,-9%
SMILES,Pf growth 48h,Pf growth 96h,Sm TGR inh,SARS PLpro yeast
CCCCC(=O)NC(c1ccc([N+](=O)[O-])cc1)c1c(O)ccc2ccccc12 (configuration not stated),10µM*,63%,-13%,-67%
Cc1ccc(N/N=C/c2ccc(N3CCOCC3)cc2)cc1C,-16%,10µM*,25µM*,9%
CNC(=S)Nc1cccc(C(=O)O)c1,14%,-39%[5.75 µM],3.2µM*,0%
CC(C)OCCCNC(=O)CN1C(=O)c2ccccc2Sc2ncccc21,·,·,-2%,·
COc1ccc(-c2nn(-c3ccccc3)cc2/C=C(\C#N)S(=O)(=O)c2ccccc2)cc1OC,17%,38%,-2%,-13%
COc1cccc(CNC(=O)Cn2c(=O)ccc3cc(S(=O)(=O)N4CCCC4)ccc32)c1,·,·,5%,·
CC1=Nc2cc(C(=O)NCc3ccco3)ccc2Sc2ccc(C)cc21,4.1µM*,1.9µM*,-17%,-23%
COc1ccc(N2CC(C(=O)Nc3nnc(SCC(=O)NC4CCCC4)s3)CC2=O)cc1 (configuration not stated),-12%,6.6µM*,-3%,4%
COc1ccc(N(CC(=O)NC2CCCCCC2)S(=O)(=O)c2ccccc2)cc1Cl,?,?,-7%,1%
CN1CCN(S(=O)(=O)c2ccc(Cc3ccc(S(=O)(=O)N4CCN(C)CC4)cc3)cc2)CC1,?,12µM*,?,4%
Cc1[nH]c(C(=O)O)c(C)c1C(=O)OC(C)C,8%,-4%[5.75 µM],?,0%
C[n+]1c(-c2ccccc2)cc(-c2ccc(Cl)cc2)cc1-c1ccccc1,1.7µM*,?,-3%,-4%
CCCCOc1ccc(-c2cnc3ccccc3n2)cc1,205%,?,-4%,9%
Cc1ccc(-c2nc(CS(=O)CC(=O)N3CCN(c4ccc(F)cc4)CC3)c(C)o2)cc1 (configuration not stated),4%,?,-32%,8%
Cc1nc(N)sc1C(=O)N1N=N1,32%,32%,2.5µM*,-1%
COc1cc(CN2CCCCC2C(=O)Nc2ccc(Oc3ccccc3)nc2)ccc1O (configuration not stated),?,5%,1.8µM*,-1%
C/C=C/c1ccc(OCC(=O)N2CCc3cc(OC)c(OC)cc3C2)c(OC)c1,?,?,?,-8%
Cc1cc(NC(=O)C2CCCCC2C(=O)O)ccc1NC(=O)c1ccccc1 (configuration not stated),10%,-2%,0%,-1%
Cc1cc(=O)oc2c(C)c(OCC(=O)N3CCN(C(=O)C4COc5ccccc5O4)CC3)ccc12 (configuration not stated),10µM*,9.3µM*,-18%,4%
O=C(Nc1c2c(nn1-c1ccccc1)CS(=O)C2)c1ccc2c(c1)OCO2 (configuration not stated),17%,19%,2%,18%
O=C(Nc1cc(S(=O)(=O)N2CCOCC2)ccc1N1CCCCC1)c1cc(-c2ccccn2)nc2ccccc12,-27%,?,1%,-1%
